This is a sample that favours compounds with a hit; in the whole collection about 3% have one here.
A549 tox: kills or reduces viability of A549 cells in Nrf2 counter-screen. A549 ARE-Fluc cells, CellTiter-Fluor viability, 18-24 h. Potency, µM (top dose mostly 46 µM), for inactives: top-dose activity change, negative = cytotoxicity, usual class: inhibitors. 390,000 compounds, 0.16% hits. AID 504648; also: % is scaled to controls: 0 for no effect and ±100 for the full control effect
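A549 ARE-Fluc cells in 5% FBS OPTI-MEM, 5000 cells/well, rested 2 h then exposed to compounds in concentration-response for 18-24 h at 37 °C. Viability by CellTiter-Fluor fluorescence (Ex 405/Em 525) after 30 min; luciferase luminescence (BugLite, 15 min, RT) read afterwards.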
Nrf2 block: Nrf2 pathway inhibition. A549 ARE-Fluc reporter, luciferase luminescence, 18-24 h. Potency, µM (top dose mostly 46 µM), inactives show top-dose activity change, negative = inhibition, most hits filed as inhibitors. 360,000 compounds, 2.1% hits. AID 504444; also: % is scaled to controls: 0 for no effect and ±100 for the full control effect; nearly all actives have a fitted effect of over 60% in size
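A549 ARE_Fluc cells (5000/well, 5% FBS OPTI-MEM) pre-incubated 2 h, then treated with compounds 18-24 h at 37C/5% CO2 in concentration-response. CellTiter-Fluor viability read first; BugLite luciferase luminescence after 15 min at room temperature gives Nrf2 activity.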
TrxR1 substrate: rat thioredoxin reductase 1 substrate activity; Potency, µM (titrated, usually from 114 µM), for the others: top-dose activity change, negative = substrate turnover; AID 588456; O89049; 390,000 compounds, 0.01% hits; purified TrxR1 substrate turnover, NADPH consumption readout; also: % is scaled to controls: 0 for no effect and ±100 for the full control effect; nearly all actives have a fitted effect of over 50% in size
Target sequence (O89049 whole entry, looked up): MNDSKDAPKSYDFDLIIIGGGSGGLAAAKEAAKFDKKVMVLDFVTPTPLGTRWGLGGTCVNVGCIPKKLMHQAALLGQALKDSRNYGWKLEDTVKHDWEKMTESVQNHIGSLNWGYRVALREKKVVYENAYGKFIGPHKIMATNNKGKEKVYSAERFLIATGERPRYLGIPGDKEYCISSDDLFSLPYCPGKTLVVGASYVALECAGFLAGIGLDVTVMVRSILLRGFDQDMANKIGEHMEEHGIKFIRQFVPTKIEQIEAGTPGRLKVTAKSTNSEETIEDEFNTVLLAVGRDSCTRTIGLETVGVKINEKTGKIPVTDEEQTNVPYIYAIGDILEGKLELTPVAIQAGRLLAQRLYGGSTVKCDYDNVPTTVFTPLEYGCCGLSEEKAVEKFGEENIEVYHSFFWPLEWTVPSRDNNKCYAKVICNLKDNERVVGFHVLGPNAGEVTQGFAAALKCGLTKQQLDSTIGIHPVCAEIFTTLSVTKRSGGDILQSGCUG
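Rat TrxR1, dispensed at 90 nM, was prereduced with 400 uM NADPH (final) for 5 min at ~22 deg C, then incubated with compound 15 min before 400 uM selenite. A first-read NADPH fluorescence drop versus no-compound background flagged substrates.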
GALK inh: blocks human galactokinase activity | 270,000 compounds, 0.007% hits | Purified GALK, Kinase-Glo residual ATP luminescence | Potency, µM (titrated, usually from 57.5 µM), for inactives: at the highest dose activity change, negative = inhibition, usual class: inhibitors | AID 1868 | P51570; also: % is scaled to controls: 0 for no effect and ±100 for the full control effect
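Compounds were pin-transferred into ATP buffer (35 uM final), then GALK plus galactose (5 nM, 100 uM final) was added. After 1 h at room temperature, Kinase-Glo Plus was added and luminescence read after 10 min.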
Nrf2 ARE act: activators of Nrf2 (ARE) signaling | Potency, µM (highest dose often 46.1 µM), inactives show top-dose activation, hits mostly activators | AREc32 ARE-luciferase reporter (MCF7-derived line), luminescence, 24 h | AID 624171 | 410,000 compounds, 0.31% hits; also: % of control where 0% means no effect; nearly all actives have a fitted effect of over 65% in size
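Quantitative high-throughput format: AREc32 reporter cells, 1000 per well, received compound by pin transfer and were incubated 24 hr at 37 deg C, 5% CO2, before Steady-Glo luminescence detection.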
rTrxR1 inhibitor: blocks rat thioredoxin reductase 1; O89049; recombinant rTrxR1, NADPH fluorescence consumption, selenite substrate; Potency, µM (titrated, usually from 114 µM), for the others: at the top dose activity change, negative = inhibition, actives largely listed as inhibitors; 390,000 compounds, 1% hits; AID 588453; also: % is scaled to controls: 0 for no effect and ±100 for the full control effect; nearly all actives have a fitted effect of over 65% in size
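Rat TrxR1 (90 nM in the dispensed reagent) was pre-reduced with 400 uM NADPH for 5 min at room temperature, then incubated with compound for 15 min. After 400 uM selenite was added, NADPH fluorescence (Ex 340/Em 450 nm) was followed for 8 min.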
* hit, by the source's call; ? = inconclusive; · = no result shown; [ ] = another dose, or the depositor's remark. Calls follow the shape of the dose curve; as a rule, active = well fitted curve in the direction sought with a large enough effect; inconclusive = small, poorly fitted or top-dose-only effect, or another doubt; inactive = no such curve, though single readings can be large; an effect the other way counts as inactive or inconclusive. Potency is read from the fitted curve at half-maximal effect.

SMILES	A549 tox	Nrf2 block	TrxR1 substrate	GALK inh	Nrf2 ARE act	rTrxR1 inhibitor
CC(=O)OCCN(C)c1cc(SC(C)C)c2nonc2c1[N+](=O)[O-]	-21%	-2%	9%[57.1 µM]	-1%	?	3.2µM*
CC(=O)N1c2ccc(S(=O)(=O)NCCC(=O)NCCc3ccc(Cl)cc3)cc2CC1C (centres undefined)	-8%	21µM*	-6%	-2%	0%	-8%
COc1ccc(C(=O)C(CCCCC(CN(C)C)C(=O)c2ccc(OC)cc2)CN(C)C)cc1 (centres undefined)	?	5%	-1%	·	7%	-19%
CCOC(=O)c1oc2ccccc2c1NC(=O)CCl	11%	11%	-10%	3%	-4%	22µM*
O=C1N=C(N2CCOCC2)S/C1=C/c1ccc(-c2ccccc2Cl)o1	·	?	-16%	0%	0%	-16%
CCOc1ccc(NC(=O)c2nc(S(=O)(=O)Cc3ccc(C)cc3)ncc2Cl)cc1	·	·	-5%	·	·	?
Cc1ccc(S(=O)(=O)CC(=O)N2CCN(c3cccc(C(F)(F)F)c3)CC2)cc1	-14%	23µM*	-6%	2%	0%	-13%
CCCCn1c(CCC(=O)O)ccc1-c1cccs1	3%	-2%	14%	-4%	3%	35µM*
CC1CCC(NC(=O)c2ccc3c(c2)N(Cc2cccc(F)c2)C(=O)c2ccccc2S3)CC1 (centres undefined)	14%	·	-12%[57.1 µM]	·	5%	-2%[57.1 µM]
CC(C(Sc1ccccc1N)c1ccccc1)[N+](=O)[O-] (centres undefined)	-4%	9%	0%	2%	28%	6.3µM*
COCCCNC(=O)CSc1nc2c(sc3ccccc32)c(=O)n1CCCC(=O)NCCOC	-11%	19%	3%	·	0%	17%
Cc1ccc(NC(=O)CSc2nc3nn(-c4ccccc4)c(=O)c-3c3n2CCCCC3)cc1F	-14%	?	-4%	·	-2%	17%
CC(C)N(Cc1ccccc1)C(=O)c1nc(-c2ccc(Cl)cc2)n2c1CCCCC2	-13%	21µM*	-10%	·	1%	11%
Cn1nc(C(F)(F)F)c2cc(C(=O)Nc3ccc(F)cc3)sc21	?	?	-5%[57.1 µM]	·	0%	19%[11.4 µM]
O=c1c2[nH]c3ccccc3c2ncn1CCC1=CCCCC1	-10%	30%	-5%[57.1 µM]	1%	3%	-1%[57.1 µM]
CNCC(O)COc1ccccc1 (centres undefined)	·	8%	-4%	-3%	-1%	71µM*
c1ccc(OCCn2c(COc3ccccc3)nc3ccccc32)cc1	1%	4%[9.27 µM]	0%	·	4%	8%
C=CCC[C@@H](Cc1ccc(F)cc1)C(=O)OC[C@@H](NC(=O)[C@H](CC=C)CC(=O)N(CCO)Cc1ccccc1)c1ccccc1	?	?	-3%	·	0%	24%
CCN(CC)c1ccc(NC(=O)CCS(=O)(=O)c2cc3c(cc2Cl)NC(=O)CO3)c(C)c1	?	16µM*	2%	·	-2%	23%
CCN(CC)c1ccc(NC(=O)CN(C)S(=O)(=O)c2cccc3nsnc23)c(C)c1	17%	2%	-2%	·	0%	17%
O=C(c1ccccc1F)N1CCN(c2cccc(C(F)(F)F)c2)CC1	?	18µM*	-4%	0%	-1%	0%
O=C(O)c1ccccc1SC1CC(=O)N(c2ccc3c(c2)OCO3)C1=O (centres undefined)	-5%	14%	8%	3%	5%	40µM*
NS(=O)(=O)c1ccc(CNc2ncnc3sccc23)cc1	-3%	-12%	4%	-3%	0%	8%
CCC(C(=O)NC1C(=O)N2C(C(=O)O)=C(CSc3nnc(C)s3)CSC12)c1ccccc1 (centres undefined)	2%	4%	-2%	·	0%	?
COC(=O)c1ccc(N=C2S/C(=C\c3cc(C)n(-c4cccnc4)c3C)C(=O)N2C)cc1	?	26µM*	0%	-1%	0%	5%
SMILES	A549 tox	Nrf2 block	TrxR1 substrate	GALK inh	Nrf2 ARE act	rTrxR1 inhibitor
COc1cccc(CSc2nc3ccncc3n2CC(=O)Nc2ccc(OC)c(OC)c2OC)c1	2%	26%	-6%	·	0%	-4%
CCCCn1c(SCC(=O)c2ccc3c(c2)OCCO3)nnc1-c1ccco1	-1%	13%	-4%	1%	0%	7.1µM*
O=c1ccc2cc(O)c(O)cc2o1	6%	4%	332%	·	1%	51%
COc1ccc(C(=O)N2c3nc(-c4ccco4)nn3C3(CCCCC3)[C@@H]3CCCC[C@@H]32)cc1OC	-7%	7%	4%	·	6%	?
COc1cccc2c1Oc1ncccc1N(c1ccc(C(=O)NCc3ccccc3C)s1)C2	1%	7%	20%[57.1 µM]	·	1%	38%[57.1 µM]
Cc1nc2ccccc2n1/N=C/c1ccc([N+](=O)[O-])o1	?	21µM*	9%	·	0%	?
COCCNc1oc(/C=C/c2ccccc2)nc1C#N	-5%	?	772%[57.1 µM]	·	2%	53%[57.1 µM]
COC(=O)C1=C(N)Oc2cc(C)n(C)c(=O)c2C1c1ccc(Cl)c(Cl)c1 (centres undefined)	1%	-10%	-7%	6%	-1%	-4%
CN(C)CCCNc1cc(N2CCN(C)CC2)ncn1	·	·	0%	·	·	7%
CCOc1ccc(NC(=O)NC(C)c2c(-n3cccc3)sc(C)c2C)cc1 (centres undefined)	-28%	21µM*	0%	·	4%	16%
CCN(c1ccccc1)S(=O)(=O)c1ccc(C(=O)Nc2nnc(C3CC3)o2)cc1	?	12µM*	9%	11%	0%	2%[57.1 µM]
Cc1ccc(C(=O)NCCCNC(=O)c2ccc(Cl)cc2)cn1	0%	-6%	7%	-3%	0%	17%
CCOc1ccc(-c2cc(OC(=O)c3ccc(OC)cc3)c3c(C)oc(C)c3c(=O)c2)cc1	1%	2%	-1%	·	0%	-23%
Cn1nc(C(F)(F)F)c2cc(C(=O)Nc3ccc(F)c(Cl)c3)sc21	-8%	13µM*	-17%	·	-1%	-22%
Cc1ccc2onc(CC(=O)N3CCN(c4ccc(F)cc4)CC3)c2c1	?	16µM*	-9%	·	0%	?
